Data reported in PubChem BioAssay AID1159580 (chemical genetic matrix, 2015).
Several values for one entry are separate records, joined by “and”; a condition that tells them apart may be missing. Equal values may be shown once. The whole screen tested about 5,500 compounds, of which about 2,000 (36%) were called active. Not shown: some 18% with an inconclusive outcome. Cut-off read from the data, not from the text of the source: active = normalized growth mostly below about 0.91 (no sharp cut-off); inconclusive = no clear call, values can overlap the other calls; inactive = mostly above about 0.92. Some of the results follow.

Assay: chemical genetic growth profiling, strain panel (AID 1159580);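 note: tested at 20 µM; growth read once vehicle control cultures reached saturation at 30 °C; 1 = growth at the plate median or of vehicle wells; lower values mean less growth of the strain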
Details: S. cerevisiae deletion strains, growth OD

Measured: normalized growth

Nc1ccc(C(=O)NCC(=O)O)cc1
inactive: locus YAL021C, strain ccr4, hits give low values 1.02 | locus YAL026C, strain drs2, hits give low values 1.02 | locus YAL030W, strain snc1, hits give low values 0.998 | locus YBL061C, strain skt5, hits give low values 1.01 | locus YBR009C, strain hhf1, hits give low values 1.01 | locus YBR021W, strain FUR4, hits give low values 1.01 | locus YBR023C, strain chs3, hits give low values 1.02 | locus YBR171W, strain sec66, hits give low values 1.02 | locus YBR229C, strain ROT2, hits give low values 1 | locus YBR231C, strain swc5, hits give low values 1.01 | locus YBR279W, strain paf1, hits give low values 1.01 | locus YCL011C, strain gbp2, hits give low values 1.02 | locus YCL016C, strain dcc1, hits give low values 1.02 | locus YCL029C, strain bik1, hits give low values 1 | locus YCL069W, strain vba3, hits give low values 1 | locus YCR088W, strain abp1, hits give low values 1.01 | locus YDL005C, strain med2, hits give low values 1.01 | locus YDL035C, strain GPR1, hits give low values 1.01 | locus YDL040C, strain nat1, hits give low values 1 | locus YDL074C, strain BRE1, hits give low values 0.992 | locus YDL101C, strain DUN1, hits give low values 1 | locus YDL134C, strain PPH21, hits give low values 1.01 | locus YDL185W, strain tfp1, hits give low values 1.01 | locus YDL192W, strain arf1, hits give low values 1.01 | locus YDR001C, strain nth1, hits give low values 1.01 | locus YDR069C, strain doa4, hits give low values 1 | locus YDR101C, strain arx1, hits give low values 0.993 | locus YDR137W, strain rgp1, hits give low values 1.02 | locus YDR150W, strain NUM1, hits give low values 1.01 | locus YDR159W, strain sac3, hits give low values 0.979 | locus YDR162C, strain NBP2, hits give low values 1.01 | locus YDR195W, strain ref2 0.999 | locus YDR297W, strain sur2, hits give low values 1.02 | locus YDR318W, strain mcm21, hits give low values 1.02 | locus YDR334W, strain swr1, hits give low values 1.04 | locus YDR335W, strain msn5, hits give low values 1.02 | locus YDR388W, hits give low values 1 | locus YDR392W, strain spt3, hits give low values 1.03 | locus YDR502C, strain sam2, hits give low values 1.01 | locus YEL003W, strain gim4, hits give low values 1.02 | locus YEL037C, strain rad23, hits give low values 0.998 | locus YEL061C, strain CIN8 (second series), hits give low values 1.01 | locus YEL061C, strain CIN8, hits give low values 1 | locus YER015W, strain faa2, hits give low values 0.996 | locus YER016W, strain bim1, hits give low values 1.02 | locus YER110C, hits give low values 1.02 | locus YER111C, strain swi4, hits give low values 0.996 | locus YER155C, strain BEM2 (second series), hits give low values 1.02 | locus YER155C, strain BEM2, hits give low values 0.994 | locus YER167W, strain BCK2, hits give low values 1.01 | locus YFR010W, strain ubp6, hits give low values 0.999 | locus YGL078C, strain dbp3, hits give low values 1.02 | locus YGL086W, strain mad1, hits give low values 1.01 | locus YGL167C, strain pmr1, hits give low values 1.02 | locus YGL173C, strain kem1, hits give low values 1.01 | locus YGL227W, strain vid30, hits give low values 1 | locus YGL240W, strain doc1, hits give low values 0.993 | locus YGL248W, strain PDE1, hits give low values 0.992 | locus YGL253W, strain hxk2, hits give low values 1.02 | locus YGR135W, strain pre9, hits give low values 1.04 | locus YGR229C, strain SMI1, hits give low values 0.99 | locus YGR252W, strain gcn5, hits give low values 1.01 | locus YHR013C, strain ard1, hits give low values 1.03 | locus YHR027C, strain rpn1, hits give low values 1.02 | locus YHR030C, strain SLT2, hits give low values 1.01 and 0.968 | locus YHR079C, strain IRE1 (second series), hits give low values 1.01 | locus YHR079C, strain IRE1, hits give low values 0.971 | locus YHR094C, strain hxt1, hits give low values 1.01 | locus YHR129C, strain ARP1, hits give low values 1 | locus YHR142W, strain chs7, hits give low values 1.02 | locus YHR200W, strain rpn10, hits give low values 1.02 | locus YIL066C, strain RNR3, hits give low values 1 | locus YIL073C, strain SPO22, hits give low values 1.05 | locus YIL125W, strain kgd1, hits give low values 1.01 | locus YIR030C, strain dcg1, hits give low values 1 | locus YJL092W, strain hpr5, hits give low values 1.02 | locus YJL095W, strain BCK1 (second series), hits give low values 1.01 | locus YJL095W, strain BCK1, hits give low values 0.985 and 0.967 | locus YJL115W, strain asf1, hits give low values 1.02 | locus YJL129C, strain trk1, hits give low values 1.02 | locus YJL134W, strain LCB3, hits give low values 1 | locus YJL154C, strain vps35, hits give low values 1 | locus YJL164C, strain tpk1, hits give low values 1.01 | locus YJL166W, strain qcr8, hits give low values 1.03 | locus YJL168C, strain set2, hits give low values 1 | locus YJL187C, strain SWE1 (second series), hits give low values 0.982 | locus YJR043C, strain POL32, hits give low values 1.01 | locus YJR066W, strain TOR1, hits give low values 0.928 | locus YJR075W, strain HOC1, hits give low values 0.999
